# “And” between values parts separate entries of the source, which are not always exact repeats. Equal entries are not always repeated. Unmarked numbers belong to inactive results. Results filed as inconclusive are left out. Entries that show only a call come without a potency. The source made the active and inactive calls. The call rests on the fitted dose curve; in most records, active means well fitted curve in the direction sought with a large enough effect; inconclusive means small, poorly fitted or top-dose-only effect, or another doubt; inactive means no such curve, though single readings can be large; an effect the other way counts as inactive or inconclusive.
# Tests used:
# [1] = Validation qHTS assay for inhibitors of Activation Induced Cytidine Deaminase (AID): UDG Counterscreen signal (AID 1347427); settings: biochemical UDG counterscreen, fluorescence signal; series mostly up to 115 µM
# Procedure, shortened: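 Fluorescence at 560 nm excitation, 665 nm emission reports UDG signal after 250 mM NaOH (2x) addition and 30 min. Enzymes (AID 1 uM, UDG 2 U/mL, at 4/3x) preincubated 10 min with compound, then 4 h with 4x 250 nM DJC20/DJC23 substrate at room temperature.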
# [2] = target: Single-stranded DNA cytosine deaminase (Homo sapiens) (UniProt Q9GZX7); assay: Validation qHTS assay for inhibitors of Activation Induced Cytidine Deaminase (AID): AID signal (AID 1347429); settings: Recombinant AID, FRET ssDNA deamination with UDG, fluorescence; series mostly up to 115 µM
# Procedure, shortened: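 AID+UDG coupled FRET deamination; cpds up to 114 uM final; DJC20/DJC23 substrate, 4 hr RT; NaOH stop, 30 min RT; read Ex 540/Em 590.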
# [3] = Primary qHTS for inhibitors of La Crosse Virus (LACV) - induced cell death in SH-SY5Y cells (AID 1508616); settings: SH-SY5Y LACV cytopathicity rescue, ATP luminescence, 6 d; series mostly up to 4.29 µM;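 further: top concentration of the series differs between compounds; higher means more rescue of cells from virus-induced death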
# Procedure, shortened: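 Cytopathicity rescue screen: compounds pinned onto SH-SY5Y cells, which are then infected with LACV (MOI 0.01) and held 6 days at 37C. Percent activity is scaled between infected DMSO control and uninfected DMSO control.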
# [4] = target: Calcium and integrin-binding protein 1 (Homo sapiens) (UniProt Q99828); assay: Validation qHTS for Identification of Calcium Integrin Binding protein 1 (CIB1) Competitor (AID 1508618); settings: CIB1-GST / FITC-alphaIIb peptide fluorescence polarization; series mostly up to 114 µM
# Procedure, shortened: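 Fluorescence polarization with 1 uM CIB1-GST and 100 nM FITC-alphaIIb peptide in HEPES pH 7.4, NaCl, 5 mM CaCl2, Tween20. Compounds at up to 114 uM final, preincubated with protein 15 min; read after 15 min more at RT.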
# [5] = target: Calcium and integrin-binding protein 1 (Homo sapiens) (UniProt Q99828); assay: Primary qHTS for Identification of Calcium Integrin Binding Protein 1 (CIB1) Competitor (AID 1508620); settings: CIB1-GST / FITC-alphaIIb peptide fluorescence polarization; series mostly up to 57.7 µM;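 further: GST tagged CIB1 binding a fluorescein labelled alphaIIb integrin peptide tracer; top concentration of the series differs between compounds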
# Procedure, shortened: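 Fluorescence polarization competition: CIB1-GST (1 uM final) preincubated with compound 15 min at room temperature, then FITC-labeled alphaIIb peptide (100 nM final) added for another 15 min. Polarization read at Ex 480/Em 540.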
# [6] = Primary qHTS for small molecule stabilizers of the endoplasmic reticulum resident proteome: Secreted ER Calcium Modulated Protein (SERCaMP) assay (AID 1508630); settings: SH-SY5Y GLuc-SERCaMP (Gaussia luciferase released on ER calcium loss) secretion, thapsigargin, luminescence; series mostly up to 38.4 µM; further: potency means the concentration at half of the fitted maximal effect
# Procedure, shortened: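 The SH-SY5Y reporter protocol was run at 3 concentrations up to 38.3 uM (primary) or 11 concentrations (follow-up): 16 h compound, 100 nM thapsigargin for 4 h, then extracellular luciferase luminescence.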
# [7] = Counterscreen qHTS for small molecule stabilizers of the endoplasmic reticulum resident proteome: GLuc-NoTag assay (AID 1508627); settings: Gaussia luciferase NoTag secretion counterscreen, luminescence, thapsigargin 100 nM for final 4 h; series mostly up to 76.4 µM; further: potency means the concentration at half of the fitted maximal effect
# Procedure, shortened: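 Secreted GLuc lacking the SERCaMP modification is measured in SH-SY5Y cells exposed to compound for 19 h and then to thapsigargin (100 nM, 4 h) to deplete ER calcium; hits retested at 11 concentrations, up to 76.6 uM.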
# [8] = Cell Viability qHTS for small molecule stabilizers of the endoplasmic reticulum resident proteome (AID 1508629); settings: cell viability counter-screen, 100 nM thapsigargin for final 4 h;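 further: human SH-SY5Y neuroblastoma cells carrying the GLuc-SERCaMP reporter; compound exposure about 46 h in total before the viability read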
# [9] = target: Calcium and integrin-binding protein 1 (Homo sapiens) (UniProt Q99828); assay: Confirmatory qHTS for Identification of Calcium Integrin Binding Protein 1 (CIB1) Competitor (AID 1508617); settings: CIB1 binding competition assay, biochemical qHTS; series mostly up to 114 µM; further: nearly all actives have a fitted effect of over 65% in size
# Procedure, shortened: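 FP competition: CIB1-GST (1 uM final) in 5 mM HEPES pH 7.4, 125 mM NaCl, 5 mM CaCl2, 0.01% Tween20 preincubated 15 min RT with compounds (up to 114 uM), then FITC-alphaIIb peptide (100 nM), 15 min RT; Ex 480/Em 540.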
# [10] = Confirmatory qHTS for small molecule stabilizers of the endoplasmic reticulum resident proteome: Secreted ER Calcium Modulated Protein (SERCaMP) assay (AID 1508628); settings: SERCaMP secreted luciferase ER calcium/proteostasis reporter; series mostly up to 76.3 µM; further: nearly all actives have a fitted effect of over 40% in size; further: potency means the concentration at half of the fitted maximal effect
# Procedure, shortened: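 GLuc-SERCaMP-expressing SH-SY5Y cells, pretreated 16 h with compound, are challenged with thapsigargin to empty ER calcium stores; after 4 h, coelenterazine is added directly to the medium and luminescence is imaged.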
# Chain of Calcium and integrin-binding protein 1 (Homo sapiens) (Q99828 whole entry, looked up): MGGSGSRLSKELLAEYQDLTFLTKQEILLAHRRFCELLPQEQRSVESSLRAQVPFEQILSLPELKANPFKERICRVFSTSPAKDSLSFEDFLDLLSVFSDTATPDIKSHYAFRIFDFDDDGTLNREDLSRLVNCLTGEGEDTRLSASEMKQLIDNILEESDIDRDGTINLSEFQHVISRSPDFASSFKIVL
# Chain of Single-stranded DNA cytosine deaminase (Homo sapiens) (Q9GZX7 whole entry, looked up): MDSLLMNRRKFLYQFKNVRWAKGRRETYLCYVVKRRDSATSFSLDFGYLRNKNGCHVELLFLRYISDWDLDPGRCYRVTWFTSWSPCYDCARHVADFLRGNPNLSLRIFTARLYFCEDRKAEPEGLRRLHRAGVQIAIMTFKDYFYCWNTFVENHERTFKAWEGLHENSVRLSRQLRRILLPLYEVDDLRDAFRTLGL
SMILES,outcome [1],Potency [2],outcome [3],Potency [4],outcome [5],Potency [6],Potency [7],max response [8],Potency [9],Potency [10]
CC(C)C[C@H](NC(=O)[C@@H](O)[C@H](N)Cc1ccccc1)C(=O)O,inactive,inactive,inactive,inactive,inactive,inactive,–,–,–,–
NCCCC(N)(C(=O)O)C(F)F (stereo not given),inactive,inactive,inactive,inactive,–,–,–,–,–,–
Nc1ncnc2nc(-c3ccc(N4CCOCC4)nc3)cc(-c3cccc(Br)c3)c12,inactive,inactive,inactive,–,–,–,–,–,–,–
Oc1ccc(C2CNCCc3c2cc(O)c(O)c3Cl)cc1 (stereo not given),inactive,inactive,inactive,inactive,inactive,inactive,inactive,-10.9%,–,–
CC(C)(C)NCC(O)c1ccc(O)c(CO)c1 (stereo not given),inactive,inactive,inactive,inactive,inactive,–,–,–,–,–
Clc1cccc(Cl)c1NC1=NCCN1,inactive,inactive,inactive,inactive,inactive,–,–,–,–,–
CCOC(=O)N1CCC(=C2c3ccc(Cl)cc3CCc3cccnc32)CC1,inactive,inactive,inactive,inactive,inactive,inactive,35.5 µM (active),–,–,–
O=C(O)COCCN1CCN(C(c2ccccc2)c2ccc(Cl)cc2)CC1 (stereo not given),inactive,inactive,inactive,inactive,inactive,–,–,–,–,–
NC[C@H](O)c1ccc(O)c(O)c1,inactive,inactive,inactive,inactive,inactive,inactive,–,–,inactive,–
O=c1n(CCCN2CCN(c3cccc(Cl)c3)CC2)nc2ccccn12,inactive,inactive,inactive,inactive,inactive,–,–,–,–,–
OC(CN1CCC(Cc2ccc(F)cc2)CC1)c1ccc(Cl)cc1 (stereo not given),inactive,inactive,inactive,inactive,inactive,–,17.8 µM (active),-25.9%,–,–
NC(N)=NC(=O)c1nc(Cl)c(N)nc1N,inactive,inactive,inactive,inactive,–,–,–,–,–,–
Nc1ccc(S(=O)(=O)Nc2ccnn2-c2ccccc2)cc1,inactive,inactive,inactive,inactive,inactive,inactive,–,–,–,–
Cn1cnc([N+](=O)[O-])c1Sc1ncnc2nc[nH]c12,inactive,inactive,inactive,inactive,inactive,inactive,–,–,–,–
OC(CCN1CCCCC1)(c1ccccc1)C1CC2C=CC1C2 (stereo not given),inactive,inactive,inactive,inactive,inactive,10 µM (active),inactive,24.4%,–,15.8 µM (active) and 22.4 µM (active)
O=C1CCC(N2C(=O)c3ccccc3C2=O)C(=O)N1 (stereo not given),inactive,inactive,inactive,inactive,inactive,–,–,–,–,–
CC(=O)Oc1ccccc1C(=O)O,inactive,inactive,inactive,inactive,inactive,inactive,–,–,–,–
Cc1cn[nH]c1,inactive,inactive,inactive,inactive,inactive,inactive,–,–,–,–
O=NN(CCCl)C(=O)NCCCl,inactive,inactive,inactive,inactive,inactive,inactive,–,–,–,–
CCCCNc1cc(C(=O)O)cc(S(N)(=O)=O)c1Oc1ccccc1,inactive,inactive,inactive,inactive,inactive,inactive,–,–,–,–
NCCc1ccc(O)c(O)c1,inactive,inactive,inactive,inactive,inactive,inactive,–,–,–,–
CCc1ccc(CCOc2ccc(CC3SC(=O)NC3=O)cc2)nc1 (stereo not given),–,–,inactive,–,inactive,inactive,–,–,–,–
CCCc1nc2c(C)cc(-c3nc4ccccc4n3C)cc2n1Cc1ccc(-c2ccccc2C(=O)O)cc1,–,–,inactive,–,inactive,inactive,–,–,–,–
CCOC(=O)C1=C[C@]2(CC)CCCN3CCc4c(n1c1ccccc41)[C@@H]32,inactive,inactive,inactive,inactive,–,inactive,–,–,–,–
Nc1nc2c(ncn2COCCO)c(=O)[nH]1,–,–,inactive,inactive,inactive,inactive,inactive,1.71%,–,inactive

# — PubChem BioAssay (NCATS)
